High-throughput results deposited in PubChem by National Center for Advancing Translational Sciences (NCATS).
Sampled rows, rich in hits. Any-hit rate of the full collection: about 1.7%.
GLP1R cytotox – qHTS of GLP-1 Receptor Inverse Agonists: Cytotox Screen | HEK293 cAMP-luciferase reporter cells, luminescence, 24 h | Potency, µM (series often up to 38.3 µM), without a hit: at the top dose activity change, negative = inhibition, usual class: inhibitors | hit rate 0.13% among 410,000 | AID 624418, 2012;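 note: loss of luciferase light is scored as toxicity; % is set by controls: 0 for no effect and ±100 for the full control effect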
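To flag toxic compounds, the library was rerun on cells for 24 hr at 37 deg C and 5% CO2. Viability-linked luminescence was captured 12 min after adding luciferase detection reagent.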
GLP1R ag – qHTS of GLP-1 Receptor Agonists; HEK293 GLP-1R CRE-luciferase, luminescence, 4-6 h; cells express a hypersensitive GLP-1R form; Potency, µM (doses to about 45.6 µM), without a hit: at the top dose activation, actives largely listed as activators; hit rate 0.007% among 380,000; AID 624172, 2012; note: % of control where 0% means no effect
Target sequence (P43220 whole entry, looked up): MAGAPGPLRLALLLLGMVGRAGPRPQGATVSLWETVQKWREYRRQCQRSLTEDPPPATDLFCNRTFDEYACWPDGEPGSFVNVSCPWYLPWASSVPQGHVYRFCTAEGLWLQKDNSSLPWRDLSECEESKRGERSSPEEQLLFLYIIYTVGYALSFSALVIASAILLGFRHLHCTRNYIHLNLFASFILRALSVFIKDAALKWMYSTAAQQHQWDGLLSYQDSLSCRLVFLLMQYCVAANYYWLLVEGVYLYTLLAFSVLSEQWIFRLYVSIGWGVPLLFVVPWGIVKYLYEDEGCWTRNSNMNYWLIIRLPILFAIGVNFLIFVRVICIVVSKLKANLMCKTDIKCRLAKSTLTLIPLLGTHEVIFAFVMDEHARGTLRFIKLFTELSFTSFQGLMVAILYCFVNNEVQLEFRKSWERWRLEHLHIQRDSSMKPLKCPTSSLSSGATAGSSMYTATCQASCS
GLP1R inv ag – qHTS of GLP-1 Receptor Inverse Agonists (Inhibition Mode); Potency, µM (top dose mostly 38.3 µM), without a hit: top-dose activity change, negative = inhibition, actives largely listed as inhibitors; AID 624417, 2012; HEK293 GLP-1R CRE-luciferase, luminescence, 24 h; GLP-1R form is constitutively active; hit rate 1.6% among 410,000; note: % is set by controls: 0 for no effect and ±100 for the full control effect; nearly all actives have a fitted effect of over 55% in size
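Constitutively active GLP-1R drives a cAMP-responsive luciferase in stably transfected HEK293 cells; test compounds are added after overnight (12 h) attachment and left 24 hr, and signal loss in luminescence marks inhibition.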
* = called active by the depositor; [ ] = remark or other dose. Calls come from the whole dose curve; as a rule, active = well fitted curve in the direction sought with a large enough effect; inconclusive = small, poorly fitted or top-dose-only effect, or another doubt; inactive = no such curve, though single readings can be large; an effect the other way counts as inactive or inconclusive. Potency is the fitted concentration of half-maximal effect.

Results for O=C(Nc1cc([N+](=O)[O-])ccc1C(=O)Nc1cccnc1)c1ccccc1 ?
GLP1R cytotox: inconclusive; GLP1R ag: 6%; GLP1R inv ag: -18%

How did CC(=O)c1ccc2c(c1)N(CCCN(C)C)c1ccccc1S2 do in these assays?
GLP1R cytotox: -26%; GLP1R ag: 5%; GLP1R inv ag: inconclusive

How did CCOc1ccc(NC(=O)C2C3c4ccccc4C(c4ccccc43)C2C(=O)O)cc1 (stereo not given) do in these assays?
GLP1R cytotox: -4%; GLP1R ag: -7%; GLP1R inv ag: inconclusive

How did O=c1[nH]c2ccccc2n1C1CCN(Cc2ccc(-c3nc4ccc(F)cc4nc3-c3ccccc3)cc2)CC1 do in these assays?
GLP1R cytotox: inconclusive; GLP1R ag: -3%; GLP1R inv ag: 4.5µM*

What do the screens show for `CCOC(=O)c1ccc(NC(=O)Nc2cc3c(cc2N2CCCCC2)n(CC)c(=O)n3CC)cc1`?
GLP1R cytotox: -22%; GLP1R ag: -13%; GLP1R inv ag: 10µM*

Results for COc1ccc(NC(=O)C(c2ccccc2)n2c(=O)c(-c3cc4ccccc4[nH]3)nc3ccccc32)cc1 (stereo not given) ?
GLP1R cytotox: inactive; GLP1R inv ag: inconclusive

How did CCOC(=O)[C@]12Cc3cc(OC)ccc3[C@H]1N(Cc1ccccc1)C(=O)c1cc(F)c(F)cc12 do in these assays?
GLP1R cytotox: 12%; GLP1R ag: 7%; GLP1R inv ag: inconclusive

Results for Cc1ccc(OCC(=O)Nc2ccc(Cl)cc2C(=O)c2ccccc2)cc1 ?
GLP1R cytotox: 2%; GLP1R ag: -4%; GLP1R inv ag: 7%

Results for COc1ccccc1/C=C/C1(C(=O)NC2CCCC2)CC(=O)N1c1ccc(F)cc1 (stereo not given) ?
GLP1R cytotox: inconclusive; GLP1R ag: -1%; GLP1R inv ag: 3.5µM*

What do the screens show for `Cc1ccc(NC(=O)C2CCN(C(=O)c3cnn(-c4ccccc4)c3-n3cccc3)CC2)cc1Cl`?
GLP1R cytotox: -15%; GLP1R inv ag: inconclusive

What do the screens show for `O=C(NCCc1ccccc1)c1ccc2nccnc2c1`?
GLP1R cytotox: -19%; GLP1R ag: 4%; GLP1R inv ag: 5µM*

How did Cc1ccc2ccc(S(=O)(=O)NCc3ccco3)cc2c1 do in these assays?
GLP1R cytotox: 25%; GLP1R ag: 10%; GLP1R inv ag: 10%

How did CCN1C(=O)NC(=O)/C(=C/c2cc(C)n(-c3sc(C)c(C)c3C#N)c2C)C1=O do in these assays?
GLP1R cytotox: inconclusive; GLP1R ag: -4%; GLP1R inv ag: inconclusive

Results for COc1nn(CSP(=S)(OC)OC)c(=O)s1 ?
GLP1R ag: -5%[96 µM]

Results for O=C(Nc1cccc(C(F)(F)F)c1)C1CCCN1S(=O)(=O)c1cccc2nsnc12 (stereo not given) ?
GLP1R cytotox: -5%; GLP1R inv ag: inconclusive

How did Cc1cccc(NC(=O)c2oc3ccccc3c2NC(=O)c2cc(=O)c3cc(Cl)ccc3o2)c1 do in these assays?
GLP1R cytotox: 63%; GLP1R inv ag: 3%

What do the screens show for `COC(=O)c1ccc(-n2c(C)nc3ccccc3c2=O)cc1`?
GLP1R cytotox: -8%; GLP1R ag: 0%; GLP1R inv ag: 0%

How did CCCCc1ccc2[nH]cc(CCN)c2c1 do in these assays?
GLP1R cytotox: inconclusive; GLP1R ag: -1%; GLP1R inv ag: 10µM*

Results for OC(c1ccccc1)(c1ccc(Cl)cc1)C1CN2CCC1CC2 (stereo not given) ?
GLP1R cytotox: inconclusive; GLP1R ag: 1%; GLP1R inv ag: 1.6µM*

Results for COc1ccc(NC(=O)CCn2cnc3onc(-c4ccc(F)cc4)c3c2=O)cc1OC ?
GLP1R cytotox: -15%; GLP1R inv ag: inconclusive

Results for C[N+]1(CCF)[C@@H]2CC[C@@H]1CC(OC(=O)C(O)(c1ccccc1)c1ccccc1)C2 (stereo not given in full) ?
GLP1R ag: 11%

What do the screens show for `Cc1cc(N(C)C)ccc1N=Nc1ccc(N)cc1`?
GLP1R cytotox: -44%; GLP1R ag: inconclusive; GLP1R inv ag: 89%

What do the screens show for `CCc1ccccc1NC(=O)C(CC)Oc1ccccc1-c1nnc(-c2ccccc2)o1` (stereo not given)?
GLP1R cytotox: -15%; GLP1R inv ag: inconclusive

Results for O=C(C1CCN(c2ncnc3c2nc2n3CCCCC2)CC1)N1CCN(c2cccc(Cl)c2)CC1 ?
GLP1R cytotox: inconclusive; GLP1R ag: -2%; GLP1R inv ag: 8.9µM*
